The source made the active and inactive calls.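 How the source made its calls, unless noted: active means z-score of at least 1.8 in each of two replicates, scored against plate mean and spread of sample wells; inactive means the rest.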

The values that follow come from PubChem BioAssay.

The nature of the first test: phospholipid biosynthesis inhibitors in animal cells, primary screen, cell-based, LOPAC library, screen 4 (AID 1347384; call rule not given here). Conditions: phospholipid biosynthesis inhibition screen, at 10 µM.
As for `CC[n+]1c(/C=C/C=C2/N(C)c3ccccc3C2(C)C)sc2ccccc21`, the molecule was classed as inactive.

On to `C=C1C[C@@]23CC[C@H]4[C@@](C)(CCC[C@@]4(C)C(=O)OC4OC(CO)C(O)C(O)C4O)[C@@H]2CC[C@]1(OC1OC(CO)C(O)C(O)C1OC1OC(CO)C(O)C(O)C1O)C3` (some centres undefined), for which the molecule was classed as inactive.

Turning to `CCCCC#Cc1nc(NC)c2ncn([C@@H]3O[C@H](CO)C(O)[C@@H]3O)c2n1` (some centres undefined), the molecule was classed as inactive.

For the molecule `CC(=O)/C=C1\C(=O)N(C)c2ccccc21`, the molecule was classed as inactive.

Consider `COc1cc(N)c(Cl)cc1C(=O)OCCN1CCCCC1`, for which the molecule was called inactive.

Regarding `CN(CC[C@@H](Oc1ccc(C(F)(F)F)cc1)c1ccccc1)CC(=O)O`, the molecule was called inactive.

In the case of `O=c1[nH]c(=S)[nH]c(-c2ccccc2)c1Cc1c(O)ccc2ccccc12`, the outcome was inactive.

Turning to `Nc1nc2c(ncn2[C@@H]2O[C@H](CO)[C@@H](O)[C@@H]2O)c(=O)[nH]1`, the call was inactive.

With `COc1ccc(/C=C2\COc3ccc(C)cc3C2=O)cc1O`, the molecule was called inactive.

As for `Cc1cc2c(cc1Cl)N(C(=O)Nc1ccc(Oc3cccnc3C)nc1)CC2`, the call was inactive.

As to `CN1Cc2sccc2C(c2ccc(O)c(O)c2)C1` (centres undefined), the molecule was classed as inactive.

In the case of `Nc1ccc(-c2ccc3ccccc3n2)cc1`, the call was inactive.

Regarding `CC(C)c1cccc(C(C)C)c1N1C(=O)c2ccc(O)cc2C1=O`, the outcome was inactive.

As for `C=C1C[C@@]23CC[C@H]4[C@@](C)(CCC[C@@]4(C)C(=O)O)[C@@H]2CC[C@]1(O)C3`, the result was inactive.

Take `O=C1/C(=C/c2ccsc2)CC/C1=C\c1cccs1`: the molecule was classed as inactive.

For the molecule `Nc1nc(OCC2CCCCC2)c2[nH]cnc2n1`, the call was inactive.

Regarding `CCCC(CCC)C(=O)OC1CC2CCC(C1)[N+]2(C)C` (centres undefined), the molecule was called inactive.

As for `CSc1ccccc1N1CCN(CCCCCC(=O)NC2CCCc3ccccc32)CC1` (centres undefined), the outcome was inactive.

For the molecule `Cc1cc2c(cc1Cl)N(C(=O)Nc1ccnc3ccccc13)CC2`, the call was inactive.

Turning to `NC[C@@H]1O[C@H](c2ccccc2)Cc2c1ccc(O)c2O`, the molecule was classed as inactive.

Another test in a line: viability rescue of complex I mutant cybrids, primary screen, cell-based, galactose medium, ATP luminescence (AID 1645843).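 Further: positive z means more ATP and so rescue of galactose-driven cybrid death.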 Particulars: complex I mutant cybrid cells, 72 h, active compounds read high.
In the case of `CCNc1nc2c(ncn2[C@H]2C[C@H](O)[C@@H](CO)O2)c(=O)[nH]1`, the z-score was -0.005 (inactive).

`CC(=O)O[C@H]1Cc2ccccc2N(C(N)=O)c2ccccc21`: the z-score is 0.61 (inactive).

On to `COc1ccc(-c2cc3ncc(C)n3c(Nc3ncccc3C(N)=O)n2)cc1OC`, for which the z-score is 0.16 (inactive).

Regarding `COc1ccc2c(c1)CCC1C2CC[C@@]2(C)C1CC[C@@H]2NCCCCCCN1C(=O)CCC1=O` (some centres undefined), the z-score was -1.29 (inactive).

For the molecule `O=C(c1ccc(Cl)cc1)N1CCN(c2ccc([N+](=O)[O-])c3ncccc23)CC1`, the z-score was -1 (inactive).

With `Cc1cc(Cn2cnc3c2C[C@@H](C(=O)O)N(C(=O)C(c2ccccc2)c2ccccc2)C3)ccc1N`, the z-score is 0.405 (inactive).

As for `c1ccc2c(c1)CCC[C@H]2Nc1nc2ccccc2[nH]1`, the z-score is -0.675 (inactive).

Turning to `Clc1ccc(N2CCN(Cc3cc4ccccn4n3)CC2)cc1`, the z-score was -1.08 (inactive).

As for `Cn1ncc(S(=O)(=O)Cc2ccccc2)c(Br)c1=O`, the z-score was -1.24 (inactive).

As for `O=c1ccc2c(OCCCCc3ccccc3)c3ccoc3cc2o1`, the z-score is -0.515 (inactive).

`O=c1cc(-c2ccccc2F)[nH]c2cc3c(cc12)OCO3`: the z-score was -0.62 (inactive).

Regarding `O=C(CCCCCN1CCN(c2ccccc2-c2ccccc2)CC1)NC1CCCc2ccccc21` (centres undefined), the z-score is -1.38 (inactive).

As for `COc1cc(C(O)CO)ccc1O` (centres undefined), the z-score was 0.42 (inactive).

In the case of `Brc1c(Br)c(Br)c2[nH]cnc2c1Br`, the z-score was -1.17 (inactive).

With `OCC1O[C@H]([S-])[C@@H](O)C(O)[C@@H]1O.[Au+]` (some centres undefined), the z-score was -1.29 (inactive).

For `Clc1nccc2c1ccc1ccccc12`, the z-score was 0.565 (inactive).

On to `CN(C)CCCc1cc(C(=O)Nc2ccc(-c3ccncc3)cc2)ccc1O`, for which the z-score is 1.58 (inactive).

Regarding `N[C@H](CCCP(=O)(O)O)C(=O)O`, the z-score was 0.08 (inactive).

As for `Oc1ccc(/C=C/c2ccc(/C=C/c3ccc(O)cc3)c(Br)c2)cc1`, the z-score was 0.44 (inactive).

On to `CC[n+]1c(/C=C/C=C2/N(C)c3ccccc3C2(C)C)sc2ccccc21`, for which the z-score is -1.04 (inactive).

In the case of `C=C1C[C@@]23CC[C@H]4[C@@](C)(CCC[C@@]4(C)C(=O)OC4OC(CO)C(O)C(O)C4O)[C@@H]2CC[C@]1(OC1OC(CO)C(O)C(O)C1OC1OC(CO)C(O)C(O)C1O)C3` (some centres undefined), the z-score is 0.675 (inactive).

With `CCCCC#Cc1nc(NC)c2ncn([C@@H]3O[C@H](CO)C(O)[C@@H]3O)c2n1` (some centres undefined), the z-score was 0.245 (inactive).

On to `CC(=O)/C=C1\C(=O)N(C)c2ccccc21`, for which the z-score is -1.48 (inactive).

`COc1cc(N)c(Cl)cc1C(=O)OCCN1CCCCC1`: the z-score is 0.695 (inactive).
